Compounds with a hit are over-represented: about 12% of the library has one in this group of screens.
AmpC detergent: AmpC beta-lactamase inhibition with detergent present | 0.041% of 370,000 active | AmpC hydrolysis of nitrocefin, absorbance 480 nm, 0.01% Triton | P00811 | Potency, µM (highest dose often 114 µM), for the others: at the highest dose activity change, negative = inhibition, most hits filed as inhibitors;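 also: 0% = no-compound wells and -100% = no-enzyme wells; nearly all actives have a fitted effect of over 25% in size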
Target sequence (P00811 whole entry, looked up): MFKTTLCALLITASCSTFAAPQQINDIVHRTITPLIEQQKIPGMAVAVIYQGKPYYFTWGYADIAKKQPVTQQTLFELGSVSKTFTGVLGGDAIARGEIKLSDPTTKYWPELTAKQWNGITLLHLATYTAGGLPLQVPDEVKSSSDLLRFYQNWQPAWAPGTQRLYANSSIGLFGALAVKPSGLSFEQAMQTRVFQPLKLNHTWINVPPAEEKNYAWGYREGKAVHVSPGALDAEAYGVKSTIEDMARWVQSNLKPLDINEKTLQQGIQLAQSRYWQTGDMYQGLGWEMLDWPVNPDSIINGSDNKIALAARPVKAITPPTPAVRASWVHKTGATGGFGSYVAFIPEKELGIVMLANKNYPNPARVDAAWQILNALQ
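AmpC (5.3 nM in the dispensed reagent) in 20 mM phosphate pH 7.0 with 0.01% (detergent screen) or 0.0001% Triton X-100 was preincubated with compounds for 15 min at room temperature. Nitrocefin was then added from an 800 uM solution, and hydrolysis was followed at 480 nm.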
Pf growth 48h: inhibits P. falciparum growth in the first generation, 48 h. P. falciparum luciferase growth in erythrocytes, 48 h. Potency, µM (series often up to 28.7 µM), inactives show at the top dose activity change, negative = inhibition, usual class: inhibitors. 5.9% of 310,000 active; also: % is scaled to controls: 0 for no effect and ±100 for the full control effect
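Growth was read as firefly luciferase luminescence after a 48 h, 37 C, 5% CO2 exposure of compounds to reporter-bearing P. falciparum cultures (0.1% parasitemia, 2% hematocrit final) in Albumax-supplemented RPMI 1640.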
AmpC no deterg: AmpC beta-lactamase inhibition without detergent; 0.52% of 330,000 active; Potency, µM (highest dose often 57.1 µM), without a hit: at the highest dose activity change, negative = inhibition, actives largely listed as inhibitors; AID 485341; AmpC nitrocefin hydrolysis, absorbance 480 nm, 0.0001% Triton;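 also: plate controls were no compound for no effect and no enzyme for full effect; nearly all actives have a fitted effect of over 20% in size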
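20 mM phosphate pH 7.0 + 0.01% (detergent screen) or 0.0001% Triton X-100; 5.3 nM AmpC reagent; cpd preinc 15 min RT; nitrocefin (800 uM stock) to start; A480 q20 s × 4 min; Activity was normalised to no-enzyme and no-compound control wells.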
Pf growth 96h: P. falciparum growth inhibition at 96 hours; Potency, µM (highest dose often 28.7 µM), inactives show top-dose activity change, negative = inhibition, hits mostly inhibitors; P. falciparum luciferase reporter growth, 96 h; 6.9% of 320,000 active; also: % is scaled to controls: 0 for no effect and ±100 for the full control effect
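Two parasite generations (96 h, 37 C, 5% CO2) of compound exposure in infected erythrocytes (0.05% parasitemia, 2% hematocrit). Luciferase-reporter P. falciparum; decreased luminescence indicates inhibited growth, aimed at apicoplast-acting delayed death.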
SARS PLP yeast: SARS-CoV PLP inhibition in yeast | S. cerevisiae expressing SARS-CoV PLpro, growth rescue | 0.19% of 330,000 active | Potency, µM (doses to about 32.9 µM), inactives show at the highest dose activity, positive = growth rescue, hits mostly activators; calls by dose curve; also: 0% is about no effect; nearly all actives have a fitted effect of over 55% in size
Sm TGR block: inhibitors of Schistosoma mansoni thioredoxin glutathione reductase | purified TGR, DTNB reduction, TNB absorbance 405 nm | Q962Y6 | 3% of 360,000 active | AID 485364 | Potency, µM (series often up to 114 µM), for inactives: at the top dose activity change, negative = inhibition, hits mostly inhibitors; also: % is scaled to controls: 0 for no effect and ±100 for the full control effect; nearly all actives have a fitted effect of over 60% in size
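TGR 20 nM + NADPH 100 uM (dispensed conc.), cpd preinc 15 min RT; start with NADPH (500 uM addition) then DTNB (15 mM addition). Kinetic TNB absorbance, 405 nm filter. Four-parameter Hill fit across titration.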
Numbers without * were called inactive; [ ] = another dose, or the depositor's remark. Unless noted, calls follow the shape of the dose curve; as a rule, active = well fitted curve in the direction sought with a large enough effect; inconclusive = small, poorly fitted or top-dose-only effect, or another doubt; inactive = no such curve, though single readings can be large; an effect the other way counts as inactive or inconclusive. Potency is read from the fitted curve at half-maximal effect.

Screening Cc1ccc(C(C(=O)NC2CCCC2)N(C(=O)Cc2cccs2)c2ccc(C)c(C)c2)o1 (configuration not stated) returned AmpC detergent 2%, Pf growth 48h 10µM*, AmpC no deterg inconclusive, Pf growth 96h 10µM*, SARS PLP yeast -14% and Sm TGR block -21%.
`CS(=O)(=O)N(CC(=O)NCc1ccco1)c1cccc([N+](=O)[O-])c1` gave AmpC detergent 2%, Pf growth 48h 17%, AmpC no deterg -20%, Pf growth 96h inconclusive and SARS PLP yeast 0%.
`CC(C)(C)C(=O)CSc1nnc(-c2cccs2)n1CC1CCCO1` (configuration not stated) gave AmpC detergent 0%, AmpC no deterg 7%, Pf growth 96h -22%, SARS PLP yeast 6%[6.58 µM] and Sm TGR block -11%.
`COc1ccc(C(=O)Nc2cccc(-c3csc(C)n3)c2)cc1S(=O)(=O)N1CCCC1` gave AmpC detergent -9%, Pf growth 48h 12µM*, AmpC no deterg 73%, Pf growth 96h 13µM*, SARS PLP yeast 2% and Sm TGR block -7%.
For CN1C(=O)CC(N2CCC(C(N)=O)CC2)C1=O (configuration not stated) the results were AmpC detergent -3%, Pf growth 48h 13%, AmpC no deterg -21%, Pf growth 96h inconclusive, SARS PLP yeast 3% and Sm TGR block -16%.
Screening CCOc1ccccc1NC(=O)C(=O)c1cc(C)n(-c2ccc(F)cc2)c1C returned AmpC detergent 11% and Sm TGR block -2%.
For CCc1nnc(NC(=O)C(=O)c2cc(C)n(-c3ccccc3)c2C)s1 the results were AmpC detergent 18% and Sm TGR block -4%.
`COCCCn1c(=O)/c(=C\c2ccccc2OC(C)C)s/c1=C(/C#N)C(=O)Nc1ccc(C(=O)O)cc1` gave AmpC detergent 5%, Pf growth 48h 1.9µM*, AmpC no deterg -20%, Pf growth 96h 1.5µM*, SARS PLP yeast 0% and Sm TGR block 22%.
For NC(=S)NC(=O)/C=C/c1ccccc1 the results were AmpC detergent -3%, Pf growth 48h 33%, AmpC no deterg -22%, Pf growth 96h 2.1µM*, SARS PLP yeast 8% and Sm TGR block -6%.
For Cc1ccc(S(=O)(=O)N(C)C)cc1NC(=S)Nc1cccc2ccccc12 the results were AmpC detergent -2%, Pf growth 48h inconclusive, AmpC no deterg -34%, Pf growth 96h -2%, SARS PLP yeast 0% and Sm TGR block 16µM*.
Screening CCc1cc2c(=O)n(Cc3ccco3)c(SCC(=O)NCC3CCCO3)nc2s1 (configuration not stated) returned AmpC detergent -4%, Pf growth 48h inconclusive, AmpC no deterg 27%, Pf growth 96h 2%, SARS PLP yeast 3% and Sm TGR block -32%.
CS(=O)(=O)Nc1cccc(C2=NN(S(C)(=O)=O)C(c3ccc4c(c3)OCO4)C2)c1 (configuration not stated) was read as AmpC detergent -4%, Pf growth 48h 37%, AmpC no deterg 40µM*, Pf growth 96h 2.3µM*, SARS PLP yeast 1% and Sm TGR block -3%.
Screening CCOC(=O)c1c(NC(=O)c2cc(-c3ccc(Br)cc3)on2)sc(C)c1C returned AmpC detergent 0% and Sm TGR block 0%.
`Cc1ccc(-n2nc3c(N4CCCC(C(=O)NCc5ccccc5C)C4)nnc(C)c3c2C)cc1` (configuration not stated) gave AmpC detergent 12% and Sm TGR block 6%.
For COc1ccc(NC(=O)NC2CCCc3ccccc32)cc1OC (configuration not stated) the results were AmpC detergent 6%, Pf growth 48h 137%, AmpC no deterg -11%, Pf growth 96h -23%, SARS PLP yeast -5% and Sm TGR block 1%.
For COc1cccc(/C=N/NC(=O)c2c(C)nc3ccc(Cl)cn23)c1O the results were AmpC detergent -3%, Pf growth 48h 9.3µM*, AmpC no deterg -2%, Pf growth 96h 2%, SARS PLP yeast 6% and Sm TGR block -21%.
`O=C(Nc1ccc(Cl)cc1)Nc1nnc(SCc2ccc(Cl)cc2)s1` gave AmpC detergent 7%, Pf growth 48h -7%, AmpC no deterg -19%, Pf growth 96h 5.2µM*, SARS PLP yeast -29% and Sm TGR block inconclusive.
Screening CN1CCc2c(sc3nc(SCC(=O)N4CCOCC4)nc(N)c23)C1 returned AmpC detergent inconclusive, Pf growth 48h inconclusive, AmpC no deterg -2%, Pf growth 96h 5%, SARS PLP yeast 2% and Sm TGR block -25%.
`O=C(Nc1ncc(Cc2ccc(C(F)(F)F)cc2)s1)c1ccc(-c2cccc([N+](=O)[O-])c2)o1` gave AmpC detergent -10%, Pf growth 48h inconclusive, AmpC no deterg -29%, Pf growth 96h 0.37µM*, SARS PLP yeast 8% and Sm TGR block -5%.
Screening CC(C)(C)OC(=O)N[C@@H](CCCCNC(=O)OCc1ccccc1)c1nnc([C@H](CCCCNC(=O)OCc2ccccc2)NC(=O)OC(C)(C)C)o1 returned AmpC detergent -6%, Pf growth 48h inconclusive, AmpC no deterg 51%, Pf growth 96h 2.6µM*, SARS PLP yeast 0% and Sm TGR block -10%.
Screening COC(=O)CNC(=O)c1cc(OC)cc(OC)c1 returned AmpC detergent -7%, Pf growth 48h 8%, AmpC no deterg 2%, Pf growth 96h 0% and SARS PLP yeast -1%.
CC(Nc1cc(N2CCOCC2)ccc1[N+](=O)[O-])c1ccccc1 (configuration not stated) was read as AmpC detergent inconclusive, Pf growth 48h inconclusive, AmpC no deterg -16%, Pf growth 96h -13%, SARS PLP yeast 16% and Sm TGR block -9%.
Screening COc1cccc(-n2nc(C(=O)NCC3CCCO3)c3ccccc3c2=O)c1 (configuration not stated) returned AmpC detergent -15%, Pf growth 48h -16%, AmpC no deterg 0%, Pf growth 96h 3.7µM*, SARS PLP yeast -4% and Sm TGR block -4%.

Assay outcomes deposited in PubChem by National Center for Advancing Translational Sciences (NCATS).
